Screens deposited in PubChem BioAssay by National Center for Advancing Translational Sciences (NCATS).
Hits are enriched below; roughly 19% of the tested compounds scored in any of these assays.
DT40 TDP1 CPT – DT40-hTDP1 cell growth loss with CPT; chicken DT40 Tdp1-/-;hTDP1 cells + 20 nM CPT, ATP luminescence, 48 h; Potency, µM (top dose mostly 46.2 µM), actives largely listed as inhibitors; actives 12% (n = 420,000); AID 686979; also: nearly all actives have a fitted effect of over 55% in size
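Cell growth measured by CellTiter-Glo luminescence after a minimum 48 h, 37 C compound exposure with 20 nM CPT in Tdp1-knockout DT40 cells stably expressing hTDP1, seeded 400/well; qHTS titration format.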
HT1080NT lethal – kills 2HG-producing HT-1080-NT fibrosarcoma cells; HT-1080-NT fibrosarcoma viability, CellTiter-Glo ATP luminescence, 48 h; actives 1.6% (n = 360,000); Potency, µM (doses to about 46.1 µM), most hits filed as cytotoxic;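 also: NT is the 2HG producing partner of a matched IDH1 knockdown line; nearly all actives have a fitted effect of over 55% in size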
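Read-out is CellTiter-Glo luminescence after 10 minutes at room temperature, following 48 hours' compound treatment of HT-1080-NT cells (750 cells/well, RPMI, 5% FBS, 37 degrees C).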
TDP1 cell noCPT – qHTS for Inhibitors of human tyrosyl-DNA phosphodiesterase 1 (TDP1): qHTS in cells in absence of CPT. DT40 Tdp1-/- hTDP1 cells, no CPT, ATP luminescence, 48 h. Potency, µM (doses to about 46.2 µM), most hits filed as inhibitors. actives 15% (n = 420,000). AID 686978, 2013; also: nearly all actives have a fitted effect of over 55% in size
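Camptothecin absent (DMSO only). Human TDP1-complemented DT40 knockout cells, 400 cells/well, 37 °C for minimum 48 hr; ATP measured via CellTiter-Glo, 30 min dark incubation, luminescence.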
HT1080 IDH1KD tx – HT-1080 IDH1 knockdown cell toxicity (counter line). HT-1080 IDH1 knockdown viability, ATP luminescence, 48 h. Potency, µM (series often up to 46.1 µM), usual class: cytotoxic. actives 2% (n = 360,000). AID 686971
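IDH1KD HT-1080 cells, 750/well, RPMI + 5% FBS; compound pinned after 2 h settling; 48 h, 37 °C; CellTiter-Glo luminescence; % activity normalised to DMSO and no-cell wells; curves fitted, classed by r2 and efficacy.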
IL1B secr inh – blocks inflammasome-driven IL-1 beta release; THP-1 LPS/ATP IL-1B secretion, AlphaLISA, 16 h; hits give low values; activity change, % at 57.5 µM; actives 4.7% (n = 360,000); in the data active = activity change below about -50%; inconclusive = mostly about -30% to -49%
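THP-1 cells pretreated 1 hr with compounds (up to 57.5 uM final), then stimulated with LPS (250 ng/mL final) plus ATP (1.25 mM final); secreted IL-1B measured by AlphaLISA after 16 hr, decreased signal indicating inhibition.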
Each line names hits and unclear results; the compound was inactive in the other large screens. Unless noted, calls follow the shape of the dose curve; as a rule, active = well fitted curve in the direction sought with a large enough effect; inconclusive = small, poorly fitted or top-dose-only effect, or another doubt; inactive = no such curve, though single readings can be large; an effect the other way counts as inactive or inconclusive.

C/C(=C\c1ccccc1)C(=O)NCc1ccco1	none
Cc1ccc(-c2csc3nc(CN(C)Cc4ccccc4)[nH]c(=O)c23)cc1	DT40 TDP1 CPT inconclusive, TDP1 cell noCPT 26µM
O=C(Cn1nc(-c2ccc(N3CCOCC3)c([N+](=O)[O-])c2)c2ccccc2c1=O)N1CCCCC1	TDP1 cell noCPT inconclusive, IL1B secr inh inconclusive
COc1ccc(-c2c(-c3ccc(O)cc3O)n[nH]c2C(F)(F)F)cc1	DT40 TDP1 CPT inconclusive, HT1080NT lethal inconclusive, HT1080 IDH1KD tx inconclusive
COc1ccc(/C=C2\SC(=Nc3ccccc3Cl)NC2=O)c(OC)c1	DT40 TDP1 CPT 26µM, HT1080NT lethal inconclusive, TDP1 cell noCPT 15µM, HT1080 IDH1KD tx inconclusive, IL1B secr inh -52
CCOC(=O)c1c(C)[nH]c(C)c1S(=O)(=O)NCc1cc(C)ccc1C	none
CCc1ccc2c(-c3cccc(Cl)c3)nc(=O)n(CC)c2n1	TDP1 cell noCPT inconclusive (no result: HT1080NT lethal, HT1080 IDH1KD tx, IL1B secr inh)
N#C/C(=C\c1cc([N+](=O)[O-])c(N2CCOCC2)cc1N1CCOCC1)c1nc2ccccc2[nH]1	DT40 TDP1 CPT inconclusive, TDP1 cell noCPT 23µM, IL1B secr inh inconclusive
O=C1N=C(N2C=CC(=C3C=CNC=C3)C=C2)/C(=C/N=NC(=O)c2ccccc2O)S1	none
Cc1ccc(OC(=O)C2c3ccccc3Oc3ccccc32)cc1C	none
Cc1ccc(S(=O)(=O)N(C)C)cc1NC(=O)c1ccc2ccccc2n1	DT40 TDP1 CPT 21µM, TDP1 cell noCPT inconclusive
CCCCCc1cc(=O)oc2c(C(CCN3CCCC3)c3cc(OC)c(OC)c(OC)c3)c(OC)cc(OC)c12 (stereo not drawn)	DT40 TDP1 CPT 5.8µM, HT1080NT lethal inconclusive, TDP1 cell noCPT 16µM, HT1080 IDH1KD tx inconclusive
COc1ccc(-c2csc(NC(=O)CSCC(=O)Nc3cc(C)on3)n2)cc1OC	DT40 TDP1 CPT inconclusive, TDP1 cell noCPT inconclusive
CCCn1c(SCC(=O)N2CCOCC2)nnc1-c1ccncc1	none
Fc1cccc(-c2nnn3c2nc(NC2CCCCC2)c2ccccc23)c1	DT40 TDP1 CPT inconclusive, TDP1 cell noCPT 26µM (no result: HT1080NT lethal, HT1080 IDH1KD tx, IL1B secr inh)
Cc1ccc(NC(=O)C2CCCN(S(=O)(=O)c3cccc4cccnc34)C2)cc1 (stereo not drawn)	DT40 TDP1 CPT inconclusive, TDP1 cell noCPT 21µM
Cc1ccc([C@H]2C[C@@H](O)[C@H](n3cc(C4CC4)nn3)CN2CC2CCCCC2)cc1	DT40 TDP1 CPT inconclusive, TDP1 cell noCPT 18µM
C=CC(C1=CC(=O)C(OC)=CC1=O)c1ccc(OC)cc1 (stereo not drawn)	DT40 TDP1 CPT 3.26µM, TDP1 cell noCPT 2.91µM (no result: HT1080NT lethal, HT1080 IDH1KD tx, IL1B secr inh)
Cc1cccc(N2CCN(C(=O)c3cnn(-c4ccc(F)cc4F)c3C3CCN(C(=O)OC(C)(C)C)CC3)CC2)c1C	DT40 TDP1 CPT 21µM, TDP1 cell noCPT 21µM (no result: HT1080NT lethal, HT1080 IDH1KD tx, IL1B secr inh)
O=C(Cn1c(=O)oc2cccnc21)Nc1ccccc1Oc1ccc(Cl)cc1Cl	IL1B secr inh -71.2
COc1ccc(NC(=O)C2CCCN2S(=O)(=O)c2cccc3cccnc23)cc1OC (stereo not drawn)	TDP1 cell noCPT inconclusive
COC(=O)[C@@H]1CCCN1S(=O)(=O)Cc1ccccc1	none (no result: HT1080NT lethal, HT1080 IDH1KD tx, IL1B secr inh)
NC(=S)NN=C1C=CCCC1	DT40 TDP1 CPT 2.9µM, TDP1 cell noCPT 4.6µM
CC(=O)c1ccc(N2CCN(C(=O)CCCn3c(=O)[nH]c4ccc(Br)cc4c3=O)CC2)cc1	DT40 TDP1 CPT 15µM, TDP1 cell noCPT 13µM
CC(C)(C)c1ccc(C(O)c2ncc(-c3cccc(F)c3)[nH]2)cc1 (stereo not drawn)	DT40 TDP1 CPT 15µM, HT1080NT lethal inconclusive, TDP1 cell noCPT inconclusive, HT1080 IDH1KD tx inconclusive
O=C(NC1CCCCC1)c1n[nH]c2c1CCCCC2	DT40 TDP1 CPT inconclusive, HT1080NT lethal inconclusive, TDP1 cell noCPT inconclusive
CSc1ccc(NC(=O)N2CCC(C(=O)c3ccc(F)cc3)CC2)cc1	DT40 TDP1 CPT inconclusive, TDP1 cell noCPT inconclusive, IL1B secr inh -69
Cc1cc(C(=O)COC(=O)c2ccco2)c(C)n1Cc1ccco1	DT40 TDP1 CPT inconclusive
CN(C)S(=O)(=O)c1cccc(NC(=S)N/N=C/c2cccc(O)c2)c1	DT40 TDP1 CPT inconclusive
CC1CC(C)(C)NC(=S)N1CCCC(=O)N1CCN(c2ccc(F)cc2)CC1 (stereo not drawn)	TDP1 cell noCPT inconclusive
